The source of these data is PubChem BioAssay (Tox21).

Test [1] is described as follows: qHTS assay to identify small molecule antagonists of the estrogen receptor alpha (ER-alpha) signaling pathway using the BG1 cell line in the presence of 0.1 nM 17-beta-estradiol - cell viability counter screen (AID 1259241). Also: nearly all actives have a fitted effect of over 40% in size. Also: potency is read from the fitted curve at half-maximal effect. Summed up:
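VM7Luc4E2 cells (endogenous ER-alpha, 4×ERE-luciferase), hormone-starved 5 days in charcoal-stripped FBS, were treated with compounds plus 0.1 nM 17beta-estradiol for 22 hr at 37C; viability read in same wells as CellTiter-Fluor live-cell protease fluorescence.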

Test [2] in a line: qHTS assay to identify small molecule antagonists of the androgen receptor (AR) signaling pathway using the MDA cell line in the presence of 0.5 nM R1881 - cell viability counter screen (AID 1259242). Also: nearly all actives have a fitted effect of over 45% in size. In short, it runs like this:
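Viability of MDA-kb2 cells was multiplexed with the luciferase AR readout; after 16 hr with compounds and R1881 at 0.5 nM final, CellTiter-Fluor fluorescence was recorded.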
(In general: qHTS replaces the single test concentration by a dilution series.)

Test [3] in a line: qHTS assay to identify small molecule HDAC inhibitors (AID 1259364).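 Also: wild-type HCT-116 cells with endogenous class I/II HDAC activity; top concentration of the series differs between compounds; nearly all actives have a fitted effect of over 45% in size.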 Summed up: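 Read-out: luminescence of HDAC-Glo I/II reagent, 30 min RT, reflecting class I/II deacetylase activity in whole HCT-116 cells pre-exposed 2 h to DMSO-dissolved compounds.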
Test [4] is described as follows: qHTS assay to identify small molecule HDAC inhibitors - cell viability counter screen (AID 1259365). Also: series mostly up to about 92 µM; nearly all actives have a fitted effect of over 50% in size. In short, it runs like this:
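Wild-type HCT-116 cells were seeded at 1,500 per well, incubated overnight at 37 C, then exposed to compounds in DMSO for 2hr. Viability was read by CellTiter-Glo luminescence after 30min at room temperature.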

Test [5] in a line: qHTS assay to identify small molecule agonists of the sonic hedgehog signaling (Shh) pathway - cell viability counter screen (AID 1259366). Also: nearly all actives have a fitted effect of over 50% in size. Also: potency is read from the fitted curve at half-maximal effect. Summed up: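 NIH/3T3-derived 3T3 Gli1-Luc cells (stable Gli1-responsive firefly luciferase reporter) were seeded, rested 4 hr at 37 C/5% CO2, then exposed to compounds in DMSO for 24 hr; viability was read by CellTiter-Fluor fluorescence in the same wells.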

The nature of test [6]: qHTS assay to identify small molecule antagonists of the sonic hedgehog signaling (Shh) pathway - cell viability counter screen (AID 1259367). Also: nearly all actives have a fitted effect of over 55% in size. Also: potency is read from the fitted curve at half-maximal effect. Summed up:
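Cells: 3T3 Gli1-Luc, 2,000/well, 4 hr pre-incubation. Compounds in DMSO, then conditioned medium. Incubation 24 hr, 37C, 5% CO2. CellTiter-Fluor at 23 hr, 1 hr, fluorescence.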

Test [7] can be described thus: qHTS assay to identify small molecule agonists of the sonic hedgehog signaling (Shh) pathway (AID 1259368; calls by dose curve; also: series mostly up to about 92 µM; nearly all actives have a fitted effect of over 15% in size). Summed up: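 A Gli1 transcriptional response element controlled firefly luciferase in 3T3Gli1-Luc cells. Compounds and a positive control were added 4 hr after plating, and cells were incubated a further 24 hr at 37 C before luminescence detection.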
Test [8] in a line: qHTS assay to identify small molecule antagonists of the sonic hedgehog signaling (Shh) pathway (AID 1259369; calls by dose curve; also: nearly all actives have a fitted effect of over 45% in size; also: potency is read from the fitted curve at half-maximal effect). In short, it runs like this:
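For antagonist detection, the reporter line received test compounds together with conditioned medium, incubated 24hr at 37 C, 5% CO2, then luminescence was recorded following 30min room-temperature luciferase reagent incubation.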

The target of test [9] is Estrogen receptor beta (Homo sapiens) (UniProt Q92731). As to the kind of experiment: qHTS assay to identify small molecule agonists of the estrogen receptor beta (ER-beta) signaling pathway (AID 1259377; active = well fitted activation curve with a large enough effect in the signal ratio in the repeat runs, not every such curve was filed as active; the % refers to the signal ratio). In short, it runs like this:
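ER-beta-UAS-bla HEK293T (GripTite) cells carrying a UAS-driven beta-lactamase reporter, in medium with 2% charcoal-stripped FBS, were exposed to compounds for 16 hr at 37C; LiveBLAzer B/G FRET substrate was then added and fluorescence read after 2 hours at room temperature.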

Test [10] shares this target. As to the kind of experiment: qHTS assay to identify small molecule antagonists of the estrogen receptor beta (ER-beta) signaling pathway (AID 1259378; active = well fitted inhibition curve with a large enough effect in the signal ratio in the repeat runs, not every such curve was filed as active; the % refers to the signal ratio; also: potency is read from the fitted curve at half-maximal effect). In short, it runs like this: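 Antagonist mode: compounds added to beta-lactamase reporter HEK293T ER-beta-UAS cells stimulated with E2 (1nM final), 16 hr at 37C. LiveBLAzer B/G FRET substrate, 2 hours room temperature, fluorescence read-out.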

Test [11] in a line: qHTS assay to identify small molecule agonists of the androgen receptor (AR) signaling pathway in the presence of an antagonist - cell viability counter screen (AID 1259379). Also: nearly all actives have a fitted effect of over 25% in size. Also: potency is read from the fitted curve at half-maximal effect. In short, it runs like this: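 Seed MDA-kb2 at 3,000 cells/well; incubate 5 hr, 37C, 0% CO2. Add nilutamide to 3.0uM final, then pin compounds at 15 concentrations. Incubate 16 hr. Add CellTiter-Fluor at 15 hr, read fluorescence after 1 hr.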

A short description of test [12]: qHTS assay to identify small molecule agonists of the estrogen receptor beta (ER-beta) signaling pathway - cell viability counter screen (AID 1259380). Also: nearly all actives have a fitted effect of over 30% in size. Also: potency is read from the fitted curve at half-maximal effect. Summed up:
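CellTiter-Glo read, 30 min RT, same wells as bla assay; cells ER-beta-UAS-bla HEK293T; 16 hr compound, 37C; medium 2% charcoal-stripped FBS.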

Test [13] in a line: qHTS assay to identify small molecule antagonists of the estrogen receptor beta (ER-beta) signaling pathway - cell viability counter screen (AID 1259382). Also: nearly all actives have a fitted effect of over 55% in size. Also: potency is read from the fitted curve at half-maximal effect. In short, it runs like this: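 In this multiplexed counter screen, cells were seeded at 2,000 per well in medium with 2% charcoal-stripped FBS and incubated 6 hr before compound and 1nM final E2 were added. Sixteen hours later, ATP-based luminescence reported viability.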

Test [14] in a line: qHTS assay to identify small molecule agonists or antagonists of the thyroid stimulating hormone receptor (TSHR) signaling pathway - wild type cell line counter screen (AID 1259384; calls by dose curve). Summed up: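 Counter screen in untransfected Hek293: compounds (15-point titration, triplicate) plus phosphodiesterase inhibitor Ro20-1724 added after 18 h plating; 30 min RT. Intracellular cAMP via competitive d2/cryptate immunoassay, 1 h incubation.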

The target in test [15] is Thyrotropin receptor (Homo sapiens) (UniProt P16473). Nature of the test: qHTS assay to identify small molecule antagonists of the thyroid stimulating hormone receptor (TSHR) signaling pathway (AID 1259385; calls by dose curve; also: nearly all actives have a fitted effect of over 20% in size). Summed up: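 Antagonist mode: compound-treated TSHR-expressing HEK293 cells were stimulated with 1.5 ng/mL TSH (final) in presence of Ro20-1724 for 30 min at RT. HTRF cAMP detection after 1 h; each compound tested at 15 concentrations, triplicate.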
Chain of Thyrotropin receptor (Homo sapiens) (P16473 whole entry, looked up): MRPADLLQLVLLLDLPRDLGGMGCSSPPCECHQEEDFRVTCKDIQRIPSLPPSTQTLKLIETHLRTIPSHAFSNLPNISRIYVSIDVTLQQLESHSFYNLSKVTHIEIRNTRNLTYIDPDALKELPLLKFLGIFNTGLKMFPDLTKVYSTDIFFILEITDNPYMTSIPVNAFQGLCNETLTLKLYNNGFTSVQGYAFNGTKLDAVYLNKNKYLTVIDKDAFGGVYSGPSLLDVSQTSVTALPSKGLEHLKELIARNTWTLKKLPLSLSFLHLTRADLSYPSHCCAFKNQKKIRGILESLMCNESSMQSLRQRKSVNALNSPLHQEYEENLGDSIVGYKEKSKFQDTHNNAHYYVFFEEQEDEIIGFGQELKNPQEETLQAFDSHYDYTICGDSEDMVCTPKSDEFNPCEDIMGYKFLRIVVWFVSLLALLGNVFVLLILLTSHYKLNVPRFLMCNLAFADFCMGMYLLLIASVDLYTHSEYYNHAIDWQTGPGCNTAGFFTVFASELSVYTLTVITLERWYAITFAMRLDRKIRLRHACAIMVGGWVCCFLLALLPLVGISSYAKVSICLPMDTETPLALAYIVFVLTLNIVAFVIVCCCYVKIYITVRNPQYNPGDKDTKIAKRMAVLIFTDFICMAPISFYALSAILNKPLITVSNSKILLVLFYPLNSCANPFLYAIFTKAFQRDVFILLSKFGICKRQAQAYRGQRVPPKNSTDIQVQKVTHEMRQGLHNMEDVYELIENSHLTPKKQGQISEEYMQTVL

Test [16] addresses Estrogen receptor (Homo sapiens) (UniProt P03372). Nature of the test: qHTS assay to identify small molecule agonists of the estrogen receptor alpha (ER-alpha) signaling pathway in the presence of an antagonist (AID 1259383; calls by dose curve; also: nearly all actives have a fitted effect of over 15% in size; also: potency is read from the fitted curve at half-maximal effect; as to activation: top concentration of the series differs between compounds). Summed up:
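Stably transfected VM7Luc4E2 reporter cells, kept 5 days in charcoal-stripped serum, received ICI-182,780 at 10.0nM final before compound addition. Following 22hr incubation at 37C and 5% CO2, luciferase signal was read by luminescence.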

Test [17] concerns the target Androgen receptor (Homo sapiens) (UniProt P10275). As to the kind of experiment: qHTS assay to identify small molecule antagonists of the androgen receptor (AR) signaling pathway using the MDA cell line in the presence of 0.5 nM R1881 (AID 1259243). Also: potency is read from the fitted curve at half-maximal effect; nearly all actives have a fitted effect of over 50% in size. In short, it runs like this:
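Reporter cells cultured without CO2 receive test chemicals, then 0.5 nM R1881 final; after 16 hr at 37C, ONE-Glo is added and light output recorded.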

Test [18] concerns the target Estrogen receptor (Homo sapiens) (UniProt P03372). Nature of the test: qHTS assay to identify small molecule antagonists of the estrogen receptor alpha (ER-alpha) signaling pathway using the BG1 cell line in the presence of 0.1 nM 17-beta-estradiol (AID 1259244). Also: potency is read from the fitted curve at half-maximal effect; nearly all actives have a fitted effect of over 50% in size. Summed up:
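Estradiol at 0.1 nM (final) stimulates the endogenous ER-alpha of VM7Luc4E2 cells carrying an ERE-driven luciferase; compounds are co-incubated 22 h at 37C and luciferase output quantified by luminescence.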

Test [19] concerns the target Androgen receptor (Homo sapiens) (UniProt P10275). Nature of the test: qHTS assay to identify small molecule agonists of the androgen receptor (AR) signaling pathway in the presence of an antagonist (AID 1259381; calls by dose curve; also: nearly all actives have a fitted effect of over 15% in size). Summed up: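 Test compounds at 15 concentrations were incubated for 16hr with MDA-kb2 reporter cells in presence of 3.0uM nilutamide (final). Signal: ONE-Glo luciferase luminescence.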

A short description of test [20]: qHTS assay to identify small molecule phospholipidosis (PLD) inducers (AID 1259344; active = well fitted curve in the direction sought with a large enough effect; an effect the other way counts as inactive or inconclusive). Summed up: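 Phospholipidosis is scored by imaging LipidTOX-stained pits in HepG2 cells exposed to compound for 24 h at 37 C; pit counts and integrated intensities per well and per cell serve as outputs.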

Where “and” joins values, the source holds several entries; their conditions need not be identical. Equal entries are not always repeated. Inconclusive results are not listed. Calls of active or inactive are those of the source. Unless noted, calls follow the shape of the dose curve; as a rule, active = well fitted curve in the direction sought with a large enough effect in the repeat runs; inconclusive = weak or mixed curves; inactive = no such curve, though single readings can be large; an effect the other way counts as inactive or inconclusive.

Chain of Estrogen receptor beta (Homo sapiens) (Q92731 whole entry, looked up): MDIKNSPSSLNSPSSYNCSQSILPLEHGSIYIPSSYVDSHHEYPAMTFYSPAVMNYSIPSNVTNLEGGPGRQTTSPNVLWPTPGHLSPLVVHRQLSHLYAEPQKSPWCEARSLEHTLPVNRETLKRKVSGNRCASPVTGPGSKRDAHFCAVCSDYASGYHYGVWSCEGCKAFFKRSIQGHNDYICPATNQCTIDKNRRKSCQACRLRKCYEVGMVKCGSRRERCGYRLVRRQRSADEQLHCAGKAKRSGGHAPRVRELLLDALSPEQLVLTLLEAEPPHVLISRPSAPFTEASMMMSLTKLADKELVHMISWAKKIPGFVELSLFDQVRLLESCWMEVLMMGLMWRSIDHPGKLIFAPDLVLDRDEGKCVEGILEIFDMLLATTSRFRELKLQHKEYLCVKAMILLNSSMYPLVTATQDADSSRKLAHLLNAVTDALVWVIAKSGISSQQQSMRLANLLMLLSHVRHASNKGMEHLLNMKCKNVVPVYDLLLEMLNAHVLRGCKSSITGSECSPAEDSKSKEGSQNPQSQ
Chain of Estrogen receptor (Homo sapiens) (P03372 whole entry, looked up): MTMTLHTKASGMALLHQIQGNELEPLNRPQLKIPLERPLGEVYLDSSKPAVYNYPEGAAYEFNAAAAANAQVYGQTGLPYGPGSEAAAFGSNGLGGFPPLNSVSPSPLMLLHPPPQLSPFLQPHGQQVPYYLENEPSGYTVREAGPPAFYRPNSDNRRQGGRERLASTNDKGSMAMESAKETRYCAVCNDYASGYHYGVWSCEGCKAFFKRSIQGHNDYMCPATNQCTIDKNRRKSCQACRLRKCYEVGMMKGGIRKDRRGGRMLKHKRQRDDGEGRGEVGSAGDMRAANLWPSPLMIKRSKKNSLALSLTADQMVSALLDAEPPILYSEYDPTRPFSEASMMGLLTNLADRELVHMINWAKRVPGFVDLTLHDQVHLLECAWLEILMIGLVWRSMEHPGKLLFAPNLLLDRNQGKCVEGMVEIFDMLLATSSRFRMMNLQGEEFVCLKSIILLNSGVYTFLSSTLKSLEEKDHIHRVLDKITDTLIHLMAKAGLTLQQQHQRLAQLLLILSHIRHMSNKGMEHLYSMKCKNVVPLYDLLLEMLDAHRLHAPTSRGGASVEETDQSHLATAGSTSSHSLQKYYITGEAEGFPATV
Chain of Androgen receptor (Homo sapiens) (P10275 whole entry, looked up): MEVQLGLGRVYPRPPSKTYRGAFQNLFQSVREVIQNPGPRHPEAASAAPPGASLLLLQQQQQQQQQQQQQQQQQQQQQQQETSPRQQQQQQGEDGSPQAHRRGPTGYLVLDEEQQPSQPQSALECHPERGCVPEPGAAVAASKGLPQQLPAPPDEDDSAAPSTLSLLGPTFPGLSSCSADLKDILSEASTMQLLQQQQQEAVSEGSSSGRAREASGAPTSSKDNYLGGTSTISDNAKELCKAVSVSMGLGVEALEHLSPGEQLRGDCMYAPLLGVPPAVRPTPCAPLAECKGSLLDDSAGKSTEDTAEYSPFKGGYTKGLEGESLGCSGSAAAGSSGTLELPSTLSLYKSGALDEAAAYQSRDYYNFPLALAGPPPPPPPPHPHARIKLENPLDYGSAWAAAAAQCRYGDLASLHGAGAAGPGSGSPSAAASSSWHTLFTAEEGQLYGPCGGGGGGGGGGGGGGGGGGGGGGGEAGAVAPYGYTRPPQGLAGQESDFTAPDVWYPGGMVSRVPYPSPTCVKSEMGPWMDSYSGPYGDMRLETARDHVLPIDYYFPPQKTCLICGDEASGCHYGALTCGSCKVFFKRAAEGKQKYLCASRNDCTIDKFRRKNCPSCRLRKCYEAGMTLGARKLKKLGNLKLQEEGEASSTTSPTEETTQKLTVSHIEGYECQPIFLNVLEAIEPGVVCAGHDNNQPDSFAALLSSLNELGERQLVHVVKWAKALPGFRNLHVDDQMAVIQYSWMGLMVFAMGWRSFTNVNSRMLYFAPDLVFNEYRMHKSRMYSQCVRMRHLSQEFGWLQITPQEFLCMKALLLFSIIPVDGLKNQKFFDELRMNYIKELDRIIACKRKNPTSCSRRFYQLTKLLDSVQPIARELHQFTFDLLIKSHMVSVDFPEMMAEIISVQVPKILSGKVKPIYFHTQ

For `c1ccc(OCC2CO2)cc1` (configuration not stated), the Potency result in test [1], in [2], in test [3], in test [4], in test [5] and in [6] was “inactive” each time. Moreover, the Potency entry in test [7], in test [8], in test [9], in test [10], in test [11] and in test [12] was “inactive” in each case. Also, the Potency entry in test [13] is “inactive”. Moreover, in [14], the compound was called inactive.
With `O=C(O)C1C2CCC(O2)C1C(=O)O` (configuration not stated), the Potency result in test [1], in test [2], in [3], in [4], in [7] and in test [11] was “inactive” in each case. In addition, the Potency result in test [12], in test [13] and in test [15] was “inactive” throughout. Besides, the Potency is 19.6 µM (active) and 11.2 µM (active) in test [5]; 31 µM (active) in test [6]; 15.8 µM (active) in [8]. The result in [14] was inactive.
In the case of `CC(C)[C@H](C(=O)OC(C#N)c1cccc(Oc2ccccc2)c1)c1ccc(OC(F)F)cc1` (some centres not stated), the Potency entry in [1], in test [2], in test [3], in [4], in test [5] and in test [6] was “inactive” each time. The Potency entry in test [7], in test [8], in test [9], in test [10], in test [11] and in test [12] was “inactive” in each case. The Potency result in test [13] was “inactive”. Moreover, in test [14], the compound was classed as inactive.
As for `Oc1ccc(C2(c3ccc(O)cc3)CCCCC2)cc1`, the Potency result in test [1], in [2], in test [3], in [4], in test [7] and in [11] was “inactive” throughout. The Potency in test [5] was 25.9 µM (active); in test [8], 46 µM (active); in test [12], 57.9 µM (active); in test [13], 57.9 µM (active); in [16], 14.5 µM (active). Moreover, the compound was called inactive in test [14].
Turning to `N#Cc1ccccc1Cl`, the Potency entry in test [1], in test [2], in [3], in test [4], in [5] and in [6] was “inactive” throughout. For the same compound, the Potency result in test [7], in test [8], in test [9], in test [10], in [11] and in [12] was “inactive” in each case. In addition, the Potency entry in [13] and in [15] was “inactive” in each case. Moreover, the result in test [14] was inactive.
For `CC1(C)CN=C(NN=C(/C=C/c2ccc(C(F)(F)F)cc2)/C=C/c2ccc(C(F)(F)F)cc2)NC1`, the Potency was 61.1 µM (active) in [1]; 17.2 µM (active) in [17]; 48.6 µM (active) in [18]; 19.3 µM (active) in test [5]; 17.2 µM (active) in test [6]; 6.86 µM (active) in test [8]. The Potency in test [11] is 30.6 µM (active); in test [12], 19.3 µM (active); in test [13], 19.3 µM (active). For the same compound, the Potency entry in test [3], in test [4], in [7], in test [19] and in test [16] was “inactive” in each case. Moreover, in test [14], the outcome was inactive.
With `c1ccc2c(c1)OCC(C1=NCCN1)O2` (configuration not stated), the Potency entry in test [1], in test [2], in [20], in test [4], in test [7] and in [9] was “inactive” in each case. Further, the Potency entry in [11], in test [13], in test [16] and in [15] was “inactive” each time. Also, the Potency is 2.11 µM (active) in test [6], 0.376 µM (active) in test [8] and 11.9 µM (active) in test [10]. In addition, the result in test [14] was inactive.
